Measurements as given in PubChem BioAssay (NCATS).
The source made the active and inactive calls. Calls follow the shape of the dose curve; as a rule, active = well fitted inhibition curve with a large enough effect; inconclusive = small, poorly fitted or top-dose-only effect; inactive = no such curve, though single readings can be large or run the other way.

assay: qHTS assay for measurement of the activity of small molecule inhibitors on Zika virus induced Caspase-3 activity in human astrocytoma cells (AID 1224859); details: SNB-19 ZIKV-induced caspase-3/7, luminescence, 6 h; series mostly up to 45.7 µM
Outline: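 Luminescence read-out (Caspase-Glo 3/7, 30 min RT) of caspase activity in SNB-19 cells infected 6 h with ZIKV, 2 FFU/cell, after 1 h compound pretreatment; % inhibition from induction normalised to uninfected (0%) and infected (100%) wells.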

SMILES	outcome
CCc1cc2c(s1)-n1c(C)nnc1CN=C2c1ccccc1Cl	inactive
CC1(C)C(C=C(Cl)Cl)C1C(=O)OC(C#N)c1cccc(Oc2ccccc2)c1 (centres undefined)	inactive
Clc1ccccc1N1CCNCC1	inactive
CN(C)CCc1c[nH]c2cccc(OP(=O)(O)O)c12	inactive
CNCC(=O)c1ccc(O)c(O)c1	inactive
CC(=O)C1CCOC1=O (centres undefined)	inactive
c1ccc(N2CCNCC2)cc1	inactive
C[C@H](N)C(=O)c1ccccc1	inactive
O=C(O)c1ccc(=O)[nH]c1	inactive
CN1CC[C@]23c4c5ccc(O)c4O[C@H]2[C@@H](O)CC[C@H]3[C@H]1C5	inactive
CCC(C)C(C)(COC(N)=O)COC(N)=O (centres undefined)	inactive
C[C@]12CC[C@H]3[C@@H](CCC4=CC(=O)CC[C@@H]43)[C@@H]1CC[C@@H]2OC(=O)CCc1ccco1	inactive
O=C1OC(CCN2CCCCC2)OC1(c1ccccc1)c1ccccc1 (centres undefined)	inactive
CC(Cc1ccccc1)NCCn1cnc2c1c(=O)n(C)c(=O)n2C (centres undefined)	inactive
CCN(CCO)CCn1c(Cc2ccccc2)nc2c1c(=O)n(C)c(=O)n2C	inactive
CC(Cc1ccccc1)N(C)Cc1ccco1 (centres undefined)	inactive
Nc1ccccc1	inactive
ClCCN1CCCC1	inactive
COc1cccc(C(=O)CCN[C@@H](C)[C@H](O)c2ccccc2)c1	inactive
CCCN(CCC)C(=O)Cc1c(-c2ccc(Cl)cc2)nc2ccc(Cl)cn12	inactive

SMILES	outcome
C[C@@H]1CC2=CC(=O)CC[C@@H]2[C@H]2CC[C@@]3(C)[C@@H](CC[C@]3(C)O)[C@@H]21	inactive
CCN[C@@H](C)Cc1ccccc1	inactive
C=CCC1(C(C)CC)C(=O)NC(=O)NC1=O (centres undefined)	inactive
CC[N+]1(CC)CCC(OC(=O)C(O)(c2ccccc2)c2ccccc2)C1 (centres undefined)	inactive
CCN[C@@H](C)Cc1cccc(C(F)(F)F)c1	inactive
C#CC(O)(C=CCl)CC (centres undefined)	inactive
CC(C(=O)c1ccccc1)N(C)C (centres undefined)	inactive
COc1cc(CCN)cc(OC)c1OC	inactive
C[N+]1(CCF)[C@@H]2CC[C@H]1CC(OC(=O)C(O)(c1ccccc1)c1ccccc1)C2 (some centres undefined)	inactive
COC(=O)C(Cl)C(=O)OC	inactive
COP(=S)(OC)Oc1cc(Cl)c(Cl)cc1Cl	inactive
C[C@]12Cc3cn[nH]c3C[C@@H]1CC[C@@H]1[C@@H]2CC[C@@]2(C)[C@H]1CC[C@]2(C)O	inactive
COc1ccc2c3c1O[C@H]1[C@H](O)CC[C@H]4[C@@H](C2)N(C)CC[C@@]341	inactive
O=c1c(C2CC(c3ccc(-c4ccc(Br)cc4)cc3)Cc3ccccc32)c(O)sc2ccccc12 (centres undefined)	inactive
C[C@]12CCC(=O)C=C1CC[C@@H]1[C@@H]2CC[C@@]2(C)[C@H]1CC[C@]2(C)O	inactive
CCCOC(=O)c1cncn1C(C)c1ccccc1 (centres undefined)	inactive
O=c1[nH]c2ccccc2n1C1CCNCC1	inactive
CC(C)(N)Cc1ccccc1Cl	inactive
COc1cc(CC(C)N)cc(OC)c1OC (centres undefined)	inactive
